Measured values reported in PubChem BioAssay.
The source made the active and inactive calls.

Legend:
[1] = test system: Plasmodium falciparum Sir2 (PF13_0152, Sir2A); assay: Plasmodium falciparum Sir2A binding compounds – biochemical, small-molecule microarray, 635 nm fluorescence, primary screen (AID 1098); settings: fluorescence 635 nm, higher = more signal;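 also: score merges spot fluorescence intensity with its signal-to-noise ratio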
[2] = probe aDKK1 binding to arrayed compounds – biochemical, biotinylated probe, 635/667 nm fluorescence, primary screen (AID 1099); settings: small-molecule microarray, higher = more signal;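 also: score merges 667nm spot fluorescence with signal to noise across triplicate slides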
[3] = probe aCHRDL2 binding to arrayed compounds – biochemical, biotinylated probe, 635/667 nm fluorescence, primary screen (AID 1100); settings: small-molecule microarray, higher = more signal
[4] = change in splice reporter luminescence, either direction, cell-based, HEK293, spliceosome inhibition project, primary screen (AID 1101); settings: HEK293 splicing luciferase reporter, 24 h, higher = more signal, called active from +8 up or from −8 down;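 also: HEK293 cells carrying a splicing-competent luciferase reporter gene; test concentration not given here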
[5] = molecular target: Fibroblast growth factor 10 (Homo sapiens) (UniProt O15520); assay: compounds binding fibroblast growth factor 10 – biochemical, small-molecule microarray, 635 nm fluorescence, primary screen (AID 1102); settings: FGF10 binding, fluorescence 635 nm, higher = more signal
Chain of Fibroblast growth factor 10 (Homo sapiens) (O15520 whole entry, looked up): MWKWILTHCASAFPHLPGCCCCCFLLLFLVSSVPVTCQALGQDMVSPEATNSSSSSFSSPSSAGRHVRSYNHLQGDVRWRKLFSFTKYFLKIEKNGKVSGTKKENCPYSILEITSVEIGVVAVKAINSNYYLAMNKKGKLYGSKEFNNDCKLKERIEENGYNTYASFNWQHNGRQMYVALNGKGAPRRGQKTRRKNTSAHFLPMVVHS

[6] = test system: glycogen synthase kinase-3 (GSK3A per assay name; protocol says GSK3B); assay: compounds binding glycogen synthase kinase-3 – biochemical, small-molecule microarray, 635 nm fluorescence, GSK3A, primary screen (AID 1103); settings: fluorescence 635 nm, higher = more signal; also: the record names both GSK3A and GSK3B
[7] = molecular target: Epidermal growth factor receptor (Homo sapiens) (UniProt P00533); assay: compounds binding epidermal growth factor receptor – biochemical, small-molecule microarray, 635 nm fluorescence, primary screen (AID 1104); settings: EGFR binding, higher = more signal;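 also: score merges 667 nm emission intensity with spot signal to noise over triplicate slides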
Chain of Epidermal growth factor receptor (Homo sapiens) (P00533 whole entry, looked up): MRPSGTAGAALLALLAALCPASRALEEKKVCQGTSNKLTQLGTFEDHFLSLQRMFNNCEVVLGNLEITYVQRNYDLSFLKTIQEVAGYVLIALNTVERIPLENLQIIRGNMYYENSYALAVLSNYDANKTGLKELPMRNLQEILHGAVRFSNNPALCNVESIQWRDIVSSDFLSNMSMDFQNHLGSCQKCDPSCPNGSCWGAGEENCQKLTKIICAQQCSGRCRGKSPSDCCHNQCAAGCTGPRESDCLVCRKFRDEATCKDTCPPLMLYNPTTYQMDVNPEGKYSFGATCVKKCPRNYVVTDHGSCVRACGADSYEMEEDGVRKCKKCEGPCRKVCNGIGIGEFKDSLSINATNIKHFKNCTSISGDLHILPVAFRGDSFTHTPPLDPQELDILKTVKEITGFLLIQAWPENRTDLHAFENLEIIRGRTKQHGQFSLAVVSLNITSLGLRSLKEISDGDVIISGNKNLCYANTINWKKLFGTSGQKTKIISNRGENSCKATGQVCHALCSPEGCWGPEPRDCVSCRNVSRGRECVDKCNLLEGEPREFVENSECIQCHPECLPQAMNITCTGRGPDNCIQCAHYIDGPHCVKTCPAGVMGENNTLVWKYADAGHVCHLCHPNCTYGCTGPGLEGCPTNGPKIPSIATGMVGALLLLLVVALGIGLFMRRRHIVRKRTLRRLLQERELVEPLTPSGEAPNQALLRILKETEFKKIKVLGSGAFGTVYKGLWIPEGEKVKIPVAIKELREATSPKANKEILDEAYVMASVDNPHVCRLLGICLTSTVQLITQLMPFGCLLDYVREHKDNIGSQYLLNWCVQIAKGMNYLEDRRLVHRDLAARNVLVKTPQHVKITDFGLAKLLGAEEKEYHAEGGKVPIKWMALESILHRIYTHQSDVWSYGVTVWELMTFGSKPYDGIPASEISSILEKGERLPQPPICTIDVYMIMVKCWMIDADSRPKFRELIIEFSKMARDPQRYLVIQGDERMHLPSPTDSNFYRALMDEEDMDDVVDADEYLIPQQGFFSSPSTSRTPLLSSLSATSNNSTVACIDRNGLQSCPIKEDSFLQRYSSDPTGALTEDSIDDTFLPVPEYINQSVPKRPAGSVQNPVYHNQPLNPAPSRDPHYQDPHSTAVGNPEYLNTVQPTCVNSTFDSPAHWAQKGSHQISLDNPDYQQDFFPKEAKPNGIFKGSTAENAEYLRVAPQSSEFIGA

[8] = molecular target: Follistatin-related protein 3 (Homo sapiens) (UniProt O95633); assay: compounds binding follistatin-related protein 3 – biochemical, small-molecule microarray, 635 nm fluorescence, primary screen (AID 1105); settings: FSTL3 binding, higher = more signal;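 also: score merges emission near 667 nm and signal to noise per printed spot across three slides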
Chain of Follistatin-related protein 3 (Homo sapiens) (O95633 whole entry, looked up): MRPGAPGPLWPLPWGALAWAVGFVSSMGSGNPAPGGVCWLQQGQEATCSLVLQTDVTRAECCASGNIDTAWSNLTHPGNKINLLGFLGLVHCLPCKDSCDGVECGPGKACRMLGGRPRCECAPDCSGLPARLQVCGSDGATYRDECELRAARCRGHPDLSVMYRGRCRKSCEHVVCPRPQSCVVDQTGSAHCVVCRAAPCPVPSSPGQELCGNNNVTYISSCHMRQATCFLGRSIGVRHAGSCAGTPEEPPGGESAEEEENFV

[9] = molecular target: Dickkopf-related protein 1 (Homo sapiens) (UniProt O94907); assay: small molecules binding DKK1 protein – biochemical, small-molecule microarray, 635 nm fluorescence scan, primary screen (AID 1106); settings: higher = more signal;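 also: score merges emission near 667 nm with signal to noise over three replicate slides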
Chain of Dickkopf-related protein 1 (Homo sapiens) (O94907 whole entry, looked up): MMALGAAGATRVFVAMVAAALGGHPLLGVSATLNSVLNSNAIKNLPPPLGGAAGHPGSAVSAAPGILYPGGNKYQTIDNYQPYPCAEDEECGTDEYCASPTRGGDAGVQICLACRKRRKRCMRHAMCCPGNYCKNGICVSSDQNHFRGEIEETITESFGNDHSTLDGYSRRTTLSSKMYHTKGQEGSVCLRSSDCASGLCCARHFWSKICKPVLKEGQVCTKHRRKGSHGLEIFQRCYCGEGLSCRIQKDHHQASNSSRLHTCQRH

[10] = test system: Inhibin beta A chain (activin A); assay: small molecules binding activin A – biochemical, small-molecule microarray, 635 nm fluorescence scan, primary screen (AID 1107); settings: INHBA, higher = more signal;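 also: mouse activin A protein probed at 4.33 µg/mL on printed slides; score merges bound-protein fluorescence near 667 nm with spot signal-to-noise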
[11] = test system: Human papillomavirus type 1a protein E7 (residues 44-93); assay: small molecules binding HPV E7 44-93 – biochemical, small-molecule microarray, residues 44-93, 635 nm fluorescence, primary screen (AID 1108); settings: fluorescence 635 nm, higher = more signal;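 also: E7 fragment applied at 1 µg/mL in TBST for 1 h at 4 C; score combines spot fluorescence with its signal to noise ratio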
[12] = hepatitis C replication reporter changes, two-sided – Huh7 cells, luciferase reporter, HCV replication inhibitor project, primary screen (AID 1109); settings: Huh7 HCV replicon luciferase reporter, 48 h; higher = more signal;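 also: huh7 hepatoma cells harbouring a luciferase neomycin HCV replicon reporter; luciferase luminescence as measure of HCV replicon replication; test concentration not given here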
[13] = molecular target: Left-right determination factor 2 (Homo sapiens) (UniProt O00292); assay: small molecules binding LEFTY2 protein – biochemical, small-molecule microarray, 635 nm fluorescence scan, primary screen (AID 1110); settings: higher = more signal
Chain of Left-right determination factor 2 (Homo sapiens) (O00292 whole entry, looked up): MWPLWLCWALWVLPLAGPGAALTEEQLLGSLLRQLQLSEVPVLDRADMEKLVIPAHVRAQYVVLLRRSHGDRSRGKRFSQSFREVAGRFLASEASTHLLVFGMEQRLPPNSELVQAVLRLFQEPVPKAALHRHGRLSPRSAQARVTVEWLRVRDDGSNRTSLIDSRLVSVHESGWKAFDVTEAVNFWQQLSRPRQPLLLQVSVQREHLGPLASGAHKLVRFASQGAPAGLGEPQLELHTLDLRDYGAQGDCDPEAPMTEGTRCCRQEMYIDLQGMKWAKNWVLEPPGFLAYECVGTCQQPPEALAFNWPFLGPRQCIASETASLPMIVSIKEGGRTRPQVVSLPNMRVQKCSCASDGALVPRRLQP

[14] = molecular target: Calmodulin-1 (Homo sapiens) (UniProt P0DP23); assay: small molecules binding calmodulin-1 with EGTA – biochemical, small-molecule microarray, Cy5-labelled CALM1, profiling panel (AID 1111); settings: Cy5-CALM1 binding fluorescence, higher = more signal;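 also: labelled calmodulin applied in Tris saline Tween buffer holding calcium plus EGTA and DTT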
[15] = molecular target: Calmodulin-1 (Homo sapiens) (UniProt P0DP23); assay: small molecules binding Ca-loaded calmodulin-1 – biochemical, small-molecule microarray, Cy5-labelled CALM1, plus calcium, artefact control for SMM control-protein annotation, profiling panel (AID 1112); settings: Cy5-CALM1 binding fluorescence, higher = more signal;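 also: score merges spot fluorescence with signal to noise from triplicate slides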
[16] = probe aWnt5a binding to arrayed compounds – biochemical, biotinylated probe, 635/667 nm fluorescence, primary screen (AID 1113); settings: small-molecule microarray, higher = more signal;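 also: score merges 667 nm fluorescence intensity with signal-to-noise per printed feature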
[17] = probe aShh binding to arrayed compounds – biochemical, biotinylated probe, 635/667 nm fluorescence, primary screen (AID 1114); settings: small-molecule microarray, higher = more signal;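 also: probe is biotin-labelled aShh protein from a stem cell growth factor screen; measures binding of labelled protein to compounds printed on the slide; score merges feature fluorescence at 667 nm with signal-to-noise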
[18] = probe aNog binding to arrayed compounds – biochemical, biotinylated probe, 635/667 nm fluorescence, primary screen (AID 1115); settings: small-molecule microarray, higher = more signal;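 also: probe is biotinylated aNog protein used at 0.15 µg/mL for 1 h at 4 C; z-score combines 667 nm fluorescence of each spot with its signal to noise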
[19] = molecular target: Torsin-1A-interacting protein 1 (Homo sapiens) (UniProt Q5JTV8); assay: compound microarray binding of lysate hLAP1 – cell lysate, small-molecule microarray, COS7 lysate, 635/667 nm fluorescence, primary screen (AID 1116); settings: 635 nm fluorescence, higher = more signal
Chain of Torsin-1A-interacting protein 1 (Homo sapiens) (Q5JTV8 whole entry, looked up): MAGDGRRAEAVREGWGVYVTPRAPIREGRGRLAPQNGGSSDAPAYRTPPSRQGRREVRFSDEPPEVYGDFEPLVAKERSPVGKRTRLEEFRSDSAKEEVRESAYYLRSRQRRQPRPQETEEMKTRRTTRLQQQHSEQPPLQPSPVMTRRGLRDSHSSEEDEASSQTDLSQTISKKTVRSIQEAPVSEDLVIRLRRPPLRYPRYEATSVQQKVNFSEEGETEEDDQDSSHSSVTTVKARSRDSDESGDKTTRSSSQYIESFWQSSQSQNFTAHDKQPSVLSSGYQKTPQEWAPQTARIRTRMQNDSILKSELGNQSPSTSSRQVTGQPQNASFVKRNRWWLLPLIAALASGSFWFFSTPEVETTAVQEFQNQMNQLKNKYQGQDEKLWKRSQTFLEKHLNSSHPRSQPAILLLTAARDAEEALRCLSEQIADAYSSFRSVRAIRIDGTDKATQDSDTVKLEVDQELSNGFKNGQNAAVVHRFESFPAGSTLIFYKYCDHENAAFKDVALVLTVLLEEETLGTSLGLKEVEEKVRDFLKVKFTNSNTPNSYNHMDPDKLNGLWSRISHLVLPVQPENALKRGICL

[20] = molecular target: Alpha-bungarotoxin (Bungarus multicinctus) (UniProt P60615); assay: compounds binding labelled alpha-BTX control protein – biochemical, small-molecule microarray, Alexa647 label, 635/667 nm fluorescence, artefact control for SMM control protein annotation, profiling panel (AID 1117); settings: alpha-BTX-A647 binding fluorescence, higher = more signal
Chain of Alpha-bungarotoxin (Bungarus multicinctus) (P60615 whole entry, looked up): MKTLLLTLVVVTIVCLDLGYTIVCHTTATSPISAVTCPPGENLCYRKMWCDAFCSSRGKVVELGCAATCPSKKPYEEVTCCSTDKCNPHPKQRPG

SMILES	composite z-score [1]	composite z-score [2]	composite z-score [3]	z-score [4]	composite z-score [5]	composite z-score [6]	composite z-score [7]	composite z-score [8]	composite z-score [9]	composite z-score [10]	composite z-score [11]	z-score [12]	composite z-score [13]	composite z-score [14]	composite z-score [15]	composite z-score [16]	composite z-score [17]	composite z-score [18]	composite z-score [19]	composite z-score [20]
COc1cc2c(cc1OC)CN(C(=O)[C@H]1[C@@H]3C(=O)O[C@@H](c4ccccc4)[C@@H](c4ccccc4)N3[C@@H](c3ccc(O)cc3)[C@]13C(=O)Nc1ccccc13)CC2	1.23	-0.0009	-0.123	-0.0299 (inactive)	0.708	0.691	-0.0502	-0.276	-0.198	-0.188	1.46	-2.54	0.0835	0.92	0.427	-0.166	-0.0289	0.386	1.01	1.43
CNS(=O)(=O)c1ccc(C)cc1	0.3	-0.0385	-0.446	-1.07 (inactive)	0.648	0.674	0.434	0.688	1.14	-1.89	0.899	-0.376	0.804	-0.206	-0.263	-0.169	-0.504	-0.138	-0.312	0.514
O=C1C2C=CC(C(O)c3cccc4ccccc34)N(Nc3ccccc3F)C2C(=O)N1c1ccccc1 (stereo not given)	0.927	0.977	1.02	-0.05 (inactive)	0.606	1.18	0.172	0.79	-0.311	0.723	1.45	-0.69	0.264	1.84	0.895	0.0554	0.14	0.737	1.4	2.15
COCCCNC(=O)[C@@]1(C)c2ccccc2C(=O)N(C(C)C)[C@H]1c1ccc(CO)cc1	0.572	0.174	0.343	-0.373 (inactive)	0.555	0.497	0.517	0.861	0.888	0.531	0.761	-0.659	0.577	-0.342	-0.574	-0.152	-0.01	-0.0247	0.999	0.547
CCC[C@@H]1C[C@@]1(CCC)[C@@H](NS(=O)(=O)c1cccc2cccnc12)c1ccc(Cl)cc1	-0.318	0.916	1.1	0.109 (inactive)	0.044	-0.594	-0.484	-0.445	-0.35	1.04	1.23	-1.38	-0.385	0.976	1.28	0.0839	0.426	1.1	0.731	0.6
COc1ccc(CCNC(=O)[C@@]2(C)c3ccccc3C(=O)N(C(C)C)[C@H]2c2ccc(CO)cc2)cc1	0.5	0.056	-0.0776	-0.36 (inactive)	0.558	-0.0218	0.41	0.335	0.503	0.918	0.0331	-1.3	0.364	-0.118	-0.229	-0.131	-0.0886	-0.282	0.33	0.672
CC1(C)C2C=C(C(O)C3C=CC4C(=O)NC(=O)C4N3Nc3ccc(Cl)cc3Cl)C[C@@H]1C2 (stereo not given in full)	0.213	1.05	1.16	2.5 (inactive)	0.808	0.0644	0.27	0.745	-0.214	1.08	0.772	-1.45	-0.0061	2.35	1.01	-0.006	0.275	0.503	1.27	1.31
C=CCOC(=O)[C@@H]1[C@H]2C(=O)O[C@H](c3ccccc3)[C@H](c3ccccc3)N2[C@H](c2ccc(OCCOC(=O)[C@@H]3C[C@@H]4C(=O)NCC(=O)N4[C@@H]3c3ccc(O)cc3)cc2)[C@@]12C(=O)Nc1ccc(I)cc12	0.924	-0.485	-0.201	-0.603 (inactive)	0.912	1.29	0.715	1.22	0.82	0.0932	0.403	-1.29	0.902	1.2	0.499	-0.101	0.0796	-0.175	1.4	0.872
COC(=O)[C@@]1(Cc2ccc(OC)cc2)[C@H]2c3cc(C(=O)N(C)C)n(Cc4ccc(S(C)(=O)=O)cc4)c3C[C@H]2CN1C(=O)c1ccccc1	1.29	0.511	0.573	-0.109 (inactive)	-0.0911	0.904	-0.0743	1.08	0.0527	1.16	1.41	-1.63	-0.0612	1.36	0.798	-0.242	-0.405	-0.21	1.28	-0.0416
C=C(CCCC)C(=O)CC[C@@H](OC(=O)c1ccccc1-c1ccccc1C(=O)O)c1ccc(OCCO)cc1	1.19	-0.0379	0.0075	0.962 (inactive)	0.969	0.585	-0.181	0.668	0.55	1.42	-0.65	-2.71	0.744	-0.487	-0.559	-0.096	0.0278	0.094	0.881	1.05
CC(C)C(O)C1C=CC2C(=O)NC(=O)C2N1Nc1ccc(Cl)cc1Cl (stereo not given)	0.686	1.2	1.37	1.54 (inactive)	-0.0826	-0.234	-0.0718	-0.265	-0.939	1.47	-0.898	-0.88	-0.226	1.5	1.23	-0.0944	-0.296	0.0266	1.91	0.712
